# Legend:
# Test in all cases: DAPPL (digital affinity profiling via proximity ligation, sequencing); 10 mM Tris-HCl pH 7.5, 50 mM NaCl, 1 mM DTT, 4% glycerol, room temperature, 30 min; GST-TFs on glutathione beads, 16-mer random dsDNA library, 0.1% formaldehyde crosslink after washing; high values mean tight binding
# FLI1 = biological target: T1, FLI1 (Homo sapiens, UniProt Q01543 1-452); details: protein: recombinant; tags: N-terminal GST; dsDNA, one strand shown
# T1 sequence: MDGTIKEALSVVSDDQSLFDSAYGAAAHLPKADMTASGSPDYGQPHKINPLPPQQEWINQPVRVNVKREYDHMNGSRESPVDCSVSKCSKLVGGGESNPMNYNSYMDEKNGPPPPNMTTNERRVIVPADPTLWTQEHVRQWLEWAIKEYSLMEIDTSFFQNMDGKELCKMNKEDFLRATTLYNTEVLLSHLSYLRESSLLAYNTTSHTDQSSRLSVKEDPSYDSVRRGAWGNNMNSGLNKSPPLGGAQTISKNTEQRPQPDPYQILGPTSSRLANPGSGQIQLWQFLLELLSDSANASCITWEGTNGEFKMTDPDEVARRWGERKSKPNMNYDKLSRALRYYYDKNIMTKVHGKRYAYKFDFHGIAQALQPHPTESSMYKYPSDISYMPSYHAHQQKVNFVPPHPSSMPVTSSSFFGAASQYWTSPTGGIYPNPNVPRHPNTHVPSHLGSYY
# Procedure, shortened: (§1)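 Sequencing on an Illumina NextSeq500 followed washing, crosslinking with 0.1% formaldehyde, proximity ligation (BsaI/T4 ligase, 1 h, 37 °C) and PCR amplification of pools that had been incubated for 30 min at room temperature with 200 nmole of a random double-stranded 16-mer DNA library in Tris/NaCl/DTT/glycerol buffer. Each pool held DNA-barcoded human transcription factors, expressed in yeast as GST fusions and captured on glutathione beads, plus a tag-only sample. Binding signal is a hexamer's read frequency for a factor divided by its frequency in the tag-only sample.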
# GABPA = biological target: T2, GABPA (Homo sapiens, UniProt Q06546 1-454); details: protein: recombinant; tags: N-terminal GST; dsDNA, one strand shown
# T2 sequence: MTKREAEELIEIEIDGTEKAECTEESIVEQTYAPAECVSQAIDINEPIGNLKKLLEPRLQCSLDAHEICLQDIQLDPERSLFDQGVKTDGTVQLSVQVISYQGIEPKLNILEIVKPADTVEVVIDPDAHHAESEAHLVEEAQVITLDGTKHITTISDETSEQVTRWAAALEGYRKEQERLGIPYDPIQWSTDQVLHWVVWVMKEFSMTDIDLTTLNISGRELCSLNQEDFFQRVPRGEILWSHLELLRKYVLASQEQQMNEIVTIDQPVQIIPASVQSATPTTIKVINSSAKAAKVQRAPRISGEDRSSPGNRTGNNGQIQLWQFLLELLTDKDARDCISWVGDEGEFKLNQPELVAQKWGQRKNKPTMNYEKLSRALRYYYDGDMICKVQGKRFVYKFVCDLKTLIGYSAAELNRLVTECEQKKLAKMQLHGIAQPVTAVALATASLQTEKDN
# Procedure, shortened: as §1
# EHF = biological target: T3, EHF (Homo sapiens, UniProt Q9NZC4 1-300); details: protein: recombinant; tags: N-terminal GST; dsDNA, one strand shown
# T3 sequence: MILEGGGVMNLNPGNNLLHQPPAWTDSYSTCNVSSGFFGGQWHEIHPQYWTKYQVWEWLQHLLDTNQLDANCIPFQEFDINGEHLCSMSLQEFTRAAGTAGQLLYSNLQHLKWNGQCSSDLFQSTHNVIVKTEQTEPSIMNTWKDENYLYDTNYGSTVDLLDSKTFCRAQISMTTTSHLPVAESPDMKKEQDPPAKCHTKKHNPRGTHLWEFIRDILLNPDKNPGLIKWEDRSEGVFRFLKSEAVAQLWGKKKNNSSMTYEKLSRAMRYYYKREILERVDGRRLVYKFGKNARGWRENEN
# Procedure, shortened: as §1
# HSF1 = HSF1 (Homo sapiens, UniProt Q00613 1-529); details: protein: recombinant; tags: N-terminal GST; chain copies: 3; dsDNA, one strand shown
# Chain of HSF1 (Q00613 whole entry): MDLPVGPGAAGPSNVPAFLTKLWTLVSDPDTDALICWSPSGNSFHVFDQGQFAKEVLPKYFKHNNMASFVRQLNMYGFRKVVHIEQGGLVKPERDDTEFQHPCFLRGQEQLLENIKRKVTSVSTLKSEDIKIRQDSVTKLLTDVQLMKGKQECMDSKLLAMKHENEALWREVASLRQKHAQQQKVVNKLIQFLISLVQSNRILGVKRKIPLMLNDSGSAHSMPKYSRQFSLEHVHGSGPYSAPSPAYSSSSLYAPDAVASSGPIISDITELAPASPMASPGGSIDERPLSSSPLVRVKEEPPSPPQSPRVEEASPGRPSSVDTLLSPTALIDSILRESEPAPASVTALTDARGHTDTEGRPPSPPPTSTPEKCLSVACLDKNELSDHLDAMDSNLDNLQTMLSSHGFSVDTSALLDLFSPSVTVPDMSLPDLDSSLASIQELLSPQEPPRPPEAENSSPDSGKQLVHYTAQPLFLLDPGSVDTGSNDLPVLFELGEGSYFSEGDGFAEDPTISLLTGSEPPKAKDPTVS
# Procedure, shortened: as §1
# ETV2 = biological target: T4, ETV2 (Homo sapiens, UniProt O00321 1-342); details: protein: recombinant; tags: N-terminal GST; dsDNA, one strand shown
# T4 sequence: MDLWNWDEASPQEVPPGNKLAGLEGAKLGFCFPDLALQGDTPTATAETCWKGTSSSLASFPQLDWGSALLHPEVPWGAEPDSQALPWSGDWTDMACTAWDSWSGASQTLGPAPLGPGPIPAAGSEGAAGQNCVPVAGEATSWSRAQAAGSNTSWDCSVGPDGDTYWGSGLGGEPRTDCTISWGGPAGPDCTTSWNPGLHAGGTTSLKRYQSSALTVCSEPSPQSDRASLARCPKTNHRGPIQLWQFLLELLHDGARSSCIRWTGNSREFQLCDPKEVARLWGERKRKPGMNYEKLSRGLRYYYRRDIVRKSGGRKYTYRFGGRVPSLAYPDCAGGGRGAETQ
# Procedure, shortened: as §1
# ELF3 = biological target: T5, ELF3 (Homo sapiens, UniProt P78545 1-371); details: protein: recombinant; tags: N-terminal GST; dsDNA, one strand shown
# T5 sequence: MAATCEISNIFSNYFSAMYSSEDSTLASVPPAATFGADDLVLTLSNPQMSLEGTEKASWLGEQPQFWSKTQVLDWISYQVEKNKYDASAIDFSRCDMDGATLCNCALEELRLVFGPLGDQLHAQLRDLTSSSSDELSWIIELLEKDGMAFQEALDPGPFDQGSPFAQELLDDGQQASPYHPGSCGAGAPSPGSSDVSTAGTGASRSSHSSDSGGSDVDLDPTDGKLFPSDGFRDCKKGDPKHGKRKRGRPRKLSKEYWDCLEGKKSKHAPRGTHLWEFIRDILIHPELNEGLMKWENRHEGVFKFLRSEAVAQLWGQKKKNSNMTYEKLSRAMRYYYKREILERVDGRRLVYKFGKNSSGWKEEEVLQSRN
# Procedure, shortened: as §1
# CRX = CRX (Homo sapiens, UniProt O43186 1-299); details: protein: recombinant; tags: N-terminal GST; dsDNA, one strand shown
# Chain of CRX (O43186 whole entry): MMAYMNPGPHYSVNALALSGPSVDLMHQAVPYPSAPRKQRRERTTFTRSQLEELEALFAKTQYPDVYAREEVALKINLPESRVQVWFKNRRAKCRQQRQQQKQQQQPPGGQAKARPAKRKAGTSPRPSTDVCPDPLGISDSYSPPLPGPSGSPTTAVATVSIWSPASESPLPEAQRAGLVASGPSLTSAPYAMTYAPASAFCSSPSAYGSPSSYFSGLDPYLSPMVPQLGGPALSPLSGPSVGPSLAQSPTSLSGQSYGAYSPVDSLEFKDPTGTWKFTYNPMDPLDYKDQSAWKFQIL
# Procedure, shortened: as §1
# ETV7 = biological target: T6, ETV7 (Homo sapiens, UniProt Q9Y603 1-341); details: protein: recombinant; tags: N-terminal GST; dsDNA, one strand shown
# T6 sequence: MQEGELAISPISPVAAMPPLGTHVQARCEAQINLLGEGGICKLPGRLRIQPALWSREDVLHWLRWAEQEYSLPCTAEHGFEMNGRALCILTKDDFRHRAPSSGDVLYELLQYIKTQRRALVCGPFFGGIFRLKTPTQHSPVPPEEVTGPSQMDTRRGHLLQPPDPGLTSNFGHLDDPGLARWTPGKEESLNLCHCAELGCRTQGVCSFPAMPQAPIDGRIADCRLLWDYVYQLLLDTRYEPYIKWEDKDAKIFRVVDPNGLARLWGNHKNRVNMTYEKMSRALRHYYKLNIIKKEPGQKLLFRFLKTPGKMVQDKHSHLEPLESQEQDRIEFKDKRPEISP
# Procedure, shortened: as §1
# ETV6 = ETV6 (Homo sapiens, UniProt P41212 1-452); details: protein: recombinant; tags: N-terminal GST; dsDNA, one strand shown
# Chain of ETV6 (P41212 whole entry): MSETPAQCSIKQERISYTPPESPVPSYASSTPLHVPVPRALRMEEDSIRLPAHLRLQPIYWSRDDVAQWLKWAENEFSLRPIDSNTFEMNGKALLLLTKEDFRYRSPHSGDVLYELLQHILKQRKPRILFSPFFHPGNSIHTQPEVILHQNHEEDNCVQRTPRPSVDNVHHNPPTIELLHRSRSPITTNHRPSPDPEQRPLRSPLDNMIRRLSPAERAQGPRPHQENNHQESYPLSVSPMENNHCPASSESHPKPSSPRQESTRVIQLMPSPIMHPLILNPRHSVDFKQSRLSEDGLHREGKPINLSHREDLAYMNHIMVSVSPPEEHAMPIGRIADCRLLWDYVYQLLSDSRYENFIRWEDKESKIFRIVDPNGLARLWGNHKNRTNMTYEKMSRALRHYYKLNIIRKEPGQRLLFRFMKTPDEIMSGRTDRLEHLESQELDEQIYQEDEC
# Procedure, shortened: as §1
sequence,measurement,setting,value
TTGGAA,binding signal,FLI1,"1.01 fold enrichment (6-mer frequency, TF over GST control)"
same,binding signal,GABPA,"1.03 fold enrichment (6-mer frequency, TF over GST control)"
same,binding signal,EHF,"1.04 fold enrichment (6-mer frequency, TF over GST control)"
same,binding signal,HSF1,"1.32 fold enrichment (6-mer frequency, TF over GST control)"
same,binding signal,ETV2,"1.02 fold enrichment (6-mer frequency, TF over GST control)"
same,binding signal,ELF3,"1.06 fold enrichment (6-mer frequency, TF over GST control)"
same,binding signal,CRX,"1.07 fold enrichment (6-mer frequency, TF over GST control)"
same,binding signal,ETV7,"1 fold enrichment (6-mer frequency, TF over GST control)"
same,binding signal,ETV6,"1.03 fold enrichment (6-mer frequency, TF over GST control)"

# From PMC7862700, “An all-to-all approach to the identification of sequence-specific readers for epigenetic DNA modifications on cytosine”
